# From PubChem BioAssay
# Calls of active or inactive are those of the source. Unless noted, the rule behind the calls is not given here.
# How the values were obtained:
# [1] = A549 cell viability effects, profiling panel, calcein-AM fluorescence, 48 h, basal (AID 1162); conditions: higher = more signal; note: test concentration not given here
# [2] = adipocyte viability effects, profiling panel, cell-based, 3T3-L1 adipocytes, calcein-AM fluorescence, 48 h, basal (AID 1163); conditions: 3T3-L1 adipocytes viability, higher = more signal; note: test concentration not given here
# [3] = HepG2 cell viability effects, profiling panel, calcein-AM fluorescence, 48 h, basal (AID 1164); conditions: higher = more signal; note: test concentration not given here
# [4] = MM1S cell viability effects, profiling panel, calcein-AM fluorescence, 48 h, basal (AID 1165); conditions: higher = more signal;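 note: viability of MM1S multiple myeloma cells under basal unstimulated conditions; test concentration not given here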
# [5] = basal RPMI8226 viability, no added stimulus, profiling panel, cell-based, calcein-AM fluorescence, 48 h, PK04 Diversity Set (AID 1166); conditions: RPMI8226 myeloma viability, higher = more signal;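 note: cells grown under basal conditions without added stimulus; test concentration not given here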
# [6] = basal HepG2 mitochondrial membrane potential changes, profiling panel, cell-based, JC-1 fluorescence, 24 h, 100 nL compound (AID 1167); conditions: higher = more signal; note: test concentration not given here
# [7] = basal 3T3-L1 adipocyte mitochondrial potential changes, profiling panel, cell-based, JC-1 fluorescence, 3T3-L1 adipocytes, 24 h, 100 nL compound (AID 1168); conditions: JC-1 mitochondrial fluorescence, higher = more signal, called active from +8 up or from −8 down; note: test concentration not given here
# [8] = basal RPMI8226 mitochondrial membrane potential changes, profiling panel, cell-based, JC-1 fluorescence, 24 h, 100 nL compound (AID 1169); conditions: RPMI8226 myeloma, JC-1 mitochondrial potential fluorescence, higher = more signal; note: test concentration not given here
# [9] = basal MM1S mitochondrial membrane potential changes, profiling panel, cell-based, JC-1 fluorescence, 24 h, 100 nL compound (AID 1170); conditions: higher = more signal; note: test concentration not given here
# [10] = A549 lung cancer cell viability effects, profiling panel, resazurin fluorescence, 24 h, PK04 Diversity Set (AID 1171); conditions: higher = more signal, called active from +8 up or from −8 down; note: test concentration not given here
# [11] = HepG2 liver cancer cell viability effects, profiling panel, resazurin fluorescence, 24 h, PK04 Diversity Set (AID 1172); conditions: higher = more signal; note: test concentration not given here
# [12] = basal S. cerevisiae growth modulation, no modifier, primary screen, OD600, strain BY4716, 24 h, basal condition (AID 1173); conditions: OD600, 24 h, higher = more signal, called active from +8 up or from −8 down
# [13] = MM1S myeloma cell viability, profiling panel, resazurin fluorescence, basal, 24 h, PK04 Diversity Set (AID 1174); conditions: higher = more signal, called active from +8 up or from −8 down;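 note: MM1S multiple myeloma cell line; test concentration not given here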
# [14] = target: Dihydroorotate dehydrogenase (quinone), mitochondrial (Plasmodium falciparum (isolate 3D7)) (UniProt Q08210); experiment: PfDHODH enzyme inhibitors, primary screen, biochemical, C-terminal His tag, absorbance 600 nm (AID 1175); conditions: DCIP absorbance 600 nm, higher = more signal, called active from +8 up or from −8 down;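 note: recombinant parasite enzyme with a five histidine tag at its C terminus; test concentration not given here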
# [15] = P. aeruginosa biofilm formation inhibitors, primary screen, strain PAO1, LB-PBS medium, absorbance 600 nm (AID 1176); note: test concentration not given here; conditions: P. aeruginosa PAO1 growth/biofilm, A600, 12 h; higher = more signal
# [16] = S. cerevisiae RM11-1a growth modifiers, primary screen, strain RM11-1a, OD600, basal, 24 h (AID 1177); conditions: OD600, 24 h, higher = more signal, called active from +8 up or from −8 down;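 note: cultures grown under basal conditions with no added stressor; test concentration not given here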
# [17] = E. coli acrAB mutant growth effects, primary screen, E. coli filamentation inducers, strain DRC39, OD650, 24 h (AID 1178); conditions: higher = more signal, called active from +8 up or from −8 down;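 note: growth measured as culture turbidity by optical density at 650 nm; test concentration not given here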
# [18] = E. coli acrAB mutant growth effects, primary screen, E. coli filamentation inducers, strain DRC39, OD650, 48 h (AID 1179);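 note: screen aims at cell division blockers that make cells filament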; conditions: E. coli DRC39 delta-acrAB growth, higher = more signal, called active from +8 up or from −8 down
# [19] = RPMI8226 myeloma cell viability, profiling panel, resazurin fluorescence, basal, 24 h, PK04 Diversity Set (AID 1180); conditions: higher = more signal;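 note: RPMI8826 multiple myeloma cell line at 5000 cells per well; test concentration not given here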
# [20] = target: E3 ubiquitin-protein ligase XIAP (Homo sapiens) (UniProt P98170); experiment: XIAP binders, primary screen, biophysical, small-molecule microarray, fluorescence 635 nm (AID 1181); conditions: small-molecule microarray binding, higher = more signal;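 note: score merges 667 nm emission and signal to noise over triplicate slides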
# Chain of E3 ubiquitin-protein ligase XIAP (Homo sapiens) (P98170 whole entry, looked up): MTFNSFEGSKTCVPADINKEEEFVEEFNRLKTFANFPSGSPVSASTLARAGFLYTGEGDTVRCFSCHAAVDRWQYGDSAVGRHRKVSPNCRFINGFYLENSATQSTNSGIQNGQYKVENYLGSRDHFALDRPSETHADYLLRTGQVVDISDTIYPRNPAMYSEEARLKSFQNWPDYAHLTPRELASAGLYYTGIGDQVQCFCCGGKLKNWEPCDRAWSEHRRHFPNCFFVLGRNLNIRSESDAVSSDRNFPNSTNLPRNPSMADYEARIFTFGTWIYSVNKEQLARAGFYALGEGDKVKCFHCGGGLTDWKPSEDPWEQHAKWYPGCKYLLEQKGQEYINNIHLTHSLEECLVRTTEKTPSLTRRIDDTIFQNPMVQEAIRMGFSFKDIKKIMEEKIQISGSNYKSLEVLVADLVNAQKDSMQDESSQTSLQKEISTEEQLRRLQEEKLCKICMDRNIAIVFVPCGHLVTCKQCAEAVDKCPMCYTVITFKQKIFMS
# Chain of Dihydroorotate dehydrogenase (quinone), mitochondrial (Plasmodium falciparum (isolate 3D7)) (Q08210 whole entry, looked up): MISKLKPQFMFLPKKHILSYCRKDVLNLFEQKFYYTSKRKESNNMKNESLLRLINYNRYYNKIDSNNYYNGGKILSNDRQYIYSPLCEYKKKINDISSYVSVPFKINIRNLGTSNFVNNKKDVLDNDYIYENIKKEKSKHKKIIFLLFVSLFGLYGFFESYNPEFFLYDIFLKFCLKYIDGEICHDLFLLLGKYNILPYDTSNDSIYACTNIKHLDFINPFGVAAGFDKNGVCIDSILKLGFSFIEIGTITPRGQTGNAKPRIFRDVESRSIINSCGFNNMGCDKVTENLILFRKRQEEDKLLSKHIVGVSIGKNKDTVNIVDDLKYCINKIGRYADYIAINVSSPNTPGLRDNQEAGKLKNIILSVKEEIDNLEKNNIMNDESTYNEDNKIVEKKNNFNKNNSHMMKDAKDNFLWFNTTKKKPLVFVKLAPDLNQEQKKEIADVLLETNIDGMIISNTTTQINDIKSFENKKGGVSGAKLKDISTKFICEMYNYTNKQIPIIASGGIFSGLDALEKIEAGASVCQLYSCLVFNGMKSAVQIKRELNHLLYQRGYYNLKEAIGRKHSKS
compound,measurement,setting,value
C=CCOC(=O)[C@H]1[C@@H]2C(=O)O[C@@H](c3ccccc3)[C@@H](c3ccccc3)N2[C@@H](c2ccc(OCCOC(=O)[C@H]3C[C@H]4C(=O)N[C@@H](Cc5ccccc5)C(=O)N4[C@H]3c3cccc(OCCO)c3)cc2)[C@]12C(=O)Nc1ccc(I)cc12,z-score,[1],-0.894
same,z-score,[2],-0.532
same,z-score,[3],0.933
same,z-score,[4],-0.234
same,z-score,[5],-0.766
same,z-score,[6],-1.54
same,z-score,[7],-0.346 (inactive)
same,z-score,[8],-0.713
same,z-score,[9],-1.41
same,z-score,[10],-0.461 (inactive)
same,z-score,[11],0.169
same,z-score,[12],1.42 (inactive)
same,z-score,[13],-0.446 (inactive)
same,composite z-score,[14],0.64 (inactive)
same,z-score,[15],2.17 (inactive)
same,z-score,[16],1.04 (inactive)
same,z-score,[17],-0.0281 (inactive)
same,z-score,[18],0.0436 (inactive)
same,z-score,[19],0.0282
same,composite z-score,[20],-0.105
O=C1NC(=O)C2C1C=CC(C(O)c1ccc(Br)cc1)N2Nc1ccccn1 (stereo not given),z-score,[1],0.636
same,z-score,[2],0.805
same,z-score,[3],0.909
same,z-score,[4],-0.0483
same,z-score,[5],-0.767
same,z-score,[6],-0.169
same,z-score,[7],0.195 (inactive)
same,z-score,[8],0.698
same,z-score,[9],-0.273
same,z-score,[10],-1.58 (inactive)
same,z-score,[11],-0.917
same,z-score,[12],0.154 (inactive)
same,z-score,[13],-0.817 (inactive)
same,composite z-score,[14],-0.347 (inactive)
same,z-score,[15],1.45 (inactive)
same,z-score,[16],-1.44 (inactive)
same,z-score,[17],0.421 (inactive)
same,z-score,[18],0.956 (inactive)
same,z-score,[19],-0.913
same,composite z-score,[20],0.367
CCOc1cc(C(O)C2C=CC3C(=O)N(C)C(=O)C3N2N2CCCCC2)ccc1O (stereo not given),z-score,[1],0.256
same,z-score,[2],-0.413
same,z-score,[3],-0.07
same,z-score,[4],-0.224
same,z-score,[5],0.294
same,z-score,[6],-0.788
same,z-score,[7],-0.0873 (inactive)
same,z-score,[8],-0.109
same,z-score,[9],0.0215
same,z-score,[10],-0.296 (inactive)
same,z-score,[11],-1.1
same,z-score,[12],1.62 (inactive)
same,z-score,[13],-0.791 (inactive)
same,composite z-score,[14],0.66 (inactive)
same,z-score,[15],0.614 (inactive)
same,z-score,[16],2.07 (inactive)
same,z-score,[17],-0.637 (inactive)
same,z-score,[18],-0.8 (inactive)
same,z-score,[19],-0.698
same,composite z-score,[20],0.179
CC(C)CN1C(=O)[C@@]2(c3ccc([N+](=O)[O-])cc3)CC(=O)N(CC34CC5CC(CC(C5)C3)C4)[C@@H]2c2ccc(CO)cc21,z-score,[1],-0.181
same,z-score,[2],1.04
same,z-score,[3],-0.744
same,z-score,[4],-0.0484
same,z-score,[5],-0.544
same,z-score,[6],-0.849
same,z-score,[7],-0.316 (inactive)
same,z-score,[8],0.833
same,z-score,[9],-2.29
same,z-score,[10],-0.186 (inactive)
same,z-score,[11],-1.64
same,z-score,[12],-0.22 (inactive)
same,z-score,[13],0.113 (inactive)
same,composite z-score,[14],-4.84 (inactive)
same,z-score,[15],0.146 (inactive)
same,z-score,[16],-0.855 (inactive)
same,z-score,[17],0.197 (inactive)
same,z-score,[18],-0.213 (inactive)
same,z-score,[19],0.248
same,composite z-score,[20],-0.289
CC(C)(C)OC(=O)CC[C@]1(C(=O)O)N=C(c2ccc(OCCCO)cc2)O[C@H]1c1ccccc1,z-score,[1],-0.078
same,z-score,[2],0.155
same,z-score,[3],-0.0903
same,z-score,[4],0.55
same,z-score,[5],-0.135
same,z-score,[6],0.367
same,z-score,[7],0.721 (inactive)
same,z-score,[8],-0.0713
same,z-score,[9],-0.513
same,z-score,[10],0.16 (inactive)
same,z-score,[11],1.29
same,z-score,[12],-0.739 (inactive)
same,z-score,[13],0.904 (inactive)
same,composite z-score,[14],-14.3 (active)
same,z-score,[15],-0.76 (inactive)
same,z-score,[16],-0.279 (inactive)
same,z-score,[17],0.419 (inactive)
same,z-score,[18],1.3 (inactive)
same,z-score,[19],1.65
same,composite z-score,[20],-0.0594
CCCN1C(=O)[C@]2(Cc3ccccc3)N=C(c3ccc(OCCCO)cc3)O[C@@H]2c2ccccc21,z-score,[1],0.0649
same,z-score,[2],0.932
same,z-score,[3],-1.26
same,z-score,[4],-1.26
same,z-score,[5],-4.03
same,z-score,[6],0.596
same,z-score,[7],2.77 (inactive)
same,z-score,[8],-1.21
same,z-score,[9],-1.1
same,z-score,[10],-0.593 (inactive)
same,z-score,[11],0.734
same,z-score,[12],-1.94 (inactive)
same,z-score,[13],-0.753 (inactive)
same,composite z-score,[14],-0.42 (inactive)
same,z-score,[15],-0.0963 (inactive)
same,z-score,[16],0.931 (inactive)
same,z-score,[17],0.94 (inactive)
same,z-score,[18],0.718 (inactive)
same,z-score,[19],-1.13
same,composite z-score,[20],0.108
NCCCCCCNC(=O)[C@H]1C[C@H]2C(=O)N[C@@H](Cc3ccccc3)C(=O)N2[C@H]1c1ccc(O)cc1,z-score,[1],0.0513
same,z-score,[2],0.565
same,z-score,[3],-0.623
same,z-score,[4],0.675
same,z-score,[5],0.337
same,z-score,[6],-0.424
same,z-score,[7],0.0433 (inactive)
same,z-score,[8],-1
same,z-score,[9],-0.119
same,z-score,[10],1.18 (inactive)
same,z-score,[11],0.614
same,z-score,[12],-0.68 (inactive)
same,z-score,[13],1.58 (inactive)
same,composite z-score,[14],-1.32 (inactive)
same,z-score,[15],0.118 (inactive)
same,z-score,[16],-1.27 (inactive)
same,z-score,[17],0.279 (inactive)
same,z-score,[18],0.04 (inactive)
same,z-score,[19],1.27
same,composite z-score,[20],-0.0826
C=CCN1C(=O)[C@]2(CC=C)N=C(c3ccc(OCCCO)cc3)O[C@@H]2c2ccccc21,z-score,[1],-1.23
same,z-score,[2],0.931
same,z-score,[3],-1.82
same,z-score,[4],-3.48
same,z-score,[5],-3.86
same,z-score,[6],-1.12
same,z-score,[7],2.63 (inactive)
same,z-score,[8],-1.16
same,z-score,[9],-2.38
same,z-score,[10],-1.95 (inactive)
same,z-score,[11],-0.956
same,z-score,[12],-2.51 (inactive)
same,z-score,[13],-3.23 (inactive)
same,composite z-score,[14],0.0306 (inactive)
same,z-score,[15],1.26 (inactive)
same,z-score,[16],0.506 (inactive)
same,z-score,[17],0.578 (inactive)
same,z-score,[18],0.509 (inactive)
same,z-score,[19],-3.09
same,composite z-score,[20],0.197
COC(=O)[C@@]1(Cc2ccccc2)[C@H]2c3cc(C(=O)N4CCCC4)n(Cc4ccsc4Br)c3C[C@H]2CN1C(=O)c1ccccc1,z-score,[1],-0.991
same,z-score,[2],0.213
same,z-score,[3],-0.248
same,z-score,[4],-1.54
same,z-score,[5],-3.59
same,z-score,[6],1.6
same,z-score,[7],-0.205 (inactive)
same,z-score,[8],-0.804
same,z-score,[9],-1.23
same,z-score,[10],-0.9 (inactive)
same,z-score,[11],-1.08
same,z-score,[12],0.666 (inactive)
same,z-score,[13],-0.686 (inactive)
same,composite z-score,[14],-0.876 (inactive)
same,z-score,[15],-0.0703 (inactive)
same,z-score,[16],1.15 (inactive)
same,z-score,[17],-0.28 (inactive)
same,z-score,[18],0.139 (inactive)
same,z-score,[19],-3.12
same,composite z-score,[20],0.218
